Results published in PubChem BioAssay.
Values joined by “and” are separate entries in the source; they are usually repeats but may differ in a detail not shown here. Identical values can stand only once. Active and inactive are the calls of the source. How the calls were made is not given here.

System: Aerobactin synthetase IucA (Klebsiella pneumoniae hvKP1)
Assay: Biochemical IucA enzyme inhibition primary screen of the Spectrum library (AID 1346200);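 further: 100% = wells without compound and 0% = wells lacking enzyme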
Conditions: malachite green pyrophosphate, A620, at 8 µM, active compounds read low

| SMILES | activity remaining |
| --- | --- |
| COc1ccccc1-c1coc2cc(OC)c(OC)c(OC)c2c1=O | 116% (inactive) |
| Nc1ccc(S(=O)(=O)Nc2ccc(Cl)nn2)cc1 | 112% (inactive) |
| CC1=CC(=O)CC(C)(C)C1(O)/C=C/C(C)=C\C(=O)O (stereo unspecified) | 117% (inactive) |
| CC(=O)O[C@H]1CC[C@]2(C)C3=CC(=O)[C@@]4(C)C(C[C@@H]5OC6(OCC(C)CC6Br)[C@@H](C)[C@@H]54)C3CC[C@H]2C1 (stereo partly specified) | 117% (inactive) |
| C[N+]1(C)CCCC(OC(=O)C(O)(c2ccccc2)c2ccccc2)C1 (stereo unspecified) | 111% (inactive) |
| COc1cc([C@@H]2c3cc4c(cc3[C@H](O)[C@H]3COC(=O)[C@@H]23)OCO4)cc(OC)c1OC | 82.7% (inactive) |
| NC(=NCCC[C@H](N)C(=O)O)NC(CCC(=O)O)C(=O)O (stereo partly specified) | 107% (inactive) |
| COc1cc(C(=O)NCCCCCC(=O)O)cc(OC)c1OC | 120% (inactive) |
| CC(=O)NC1SCCC1=O (stereo unspecified) | 112% (inactive) |
| COc1ccc2c(c1)O[C@H]1c3ccc(OC)cc3OC[C@@H]21 | 122% (inactive) |
| NCCCC[C@H](N[C@@H](CCc1ccccc1)C(=O)O)C(=O)N1CCC[C@H]1C(=O)O | 114% (inactive) |
| Cc1ccc2c(Cl)cc(Cl)c(O)c2n1 | 85.6% (inactive) |
| C=CCSSSCC=C | 91.6% (inactive) |
| NC(=NCCCCCCN=C(N)/N=C(\N)Nc1ccc(Cl)cc1)/N=C(\N)Nc1ccc(Cl)cc1 | 95.5% (inactive) |
| CN(C)CCC(c1ccc(Br)cc1)c1ccccn1 (stereo unspecified) | 123% (inactive) and 96.1% (inactive) |
| O=C1C=CC(=C(c2ccc(O)cc2)c2ccc(O)cc2)C=C1 | 105% (inactive) |
